Several values for one entry are separate records, joined by “and”; a condition that tells them apart may be missing. Equal entries are not always repeated. This is part of a sample that, as a whole, favours compounds with a hit. Of some 83,000 tested, about 20% had one in any assay.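 Cells were grown in 96-well plates and exposed to the test compound at a single concentration for 48 hours; results are reported as percent growth, with values below 10 considered active.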 Values without a mark were called inactive.
The compounds below were run on IGROV1 ovarian (assay: NCI-60 one-dose screen, 48 h (100 = growth as untreated, 0 = no growth, -100 = all killed)). Details: 10 µM.
Experimental: Growth inhibition of the IGROV1 human tumor cell line is measured as a screen for anti-cancer activity. Cells are grown in 96 well plates and exposed to the test compound for 48 hours. Compounds are tested at a single concentration, which is 10^-5 M for most compounds. The reported endpoint is percent growth (GI% or GIPRCNT), where numbers from 0 - 100% represent growth inhibition, and numbers from -100% - 0 represent cell death. For example, a value of 40 represents 60% growth inhibition. A value of 0 means no net growth occurred over the course of the experiment. A value of -40 indicates 40% of cells at the beginning of the experiment died by the end of the experiment. A value of -100 means all cells are dead at the end of the experiment.
NCI-60 Human Tumor Cell Lines Screen was performed using the standard one-dose NCI protocol, which is described in more detail at https://dtp.cancer.gov/discovery_development/nci-60/default.htm.
Compounds with GIPRCNT values below 10 were considered active. Activity score was based on GIPRCNT using the following formula: […]
Score is 0 for GIPRCNT values of 100 or above, 50 for GIPRCNT values of 0, and 100 for GIPRCNT values of -100.
With `CS/C(=C\c1ccc(C(=O)c2ccc(C)cc2)n1C)S(C)=O` (stereo not given) the growth was 93.2%. `O=c1ccn2c(n1)OC1CC2OC1COC(c1ccccc1)(c1ccccc1)c1ccccc1` (stereo not given) was tested, and the growth was 115%.

Same assay, conditions: 10 µM unless noted
With `O=S(=O)(O)c1ccc2cc(O)ccc2c1` the growth was 109%. With `CCCC(=O)Oc1ccc(CC)cc1` the growth was 104%. `Nc1nc(=S)c2[nH]cnc2[nH]1` was tested, and the growth was 27.3% and 36.7%. `O=P(O)(O)OC1C(OP(=O)(O)O)C(OP(=O)(O)O)C(OP(=O)(O)O)C(OP(=O)(O)O)C1OP(=O)(O)O.[Cu+2]` (stereo not given) showed a growth of 86.9%. In the case of `COc1ccc(/C=C/C(=O)O)cc1OC`, the growth is reported as 104% and 115%. `COc1ccc2nccc(Cl)c2c1` showed a growth of 105%. In the case of `CC1(CO)CCCC1NCCNC1CCCC1(C)CO` (stereo not given), the growth is reported as 115% and 107%. Compound `CCOC(=N)c1ccc(C(=N)OCC)cc1` has a growth of 111%. Compound `COc1cc2c(cc1O)C(=O)CCCC2` has a growth of 64.7%. `O=[N+]([O-])c1ccc(N/N=C/C2CCCCCC2)c([N+](=O)[O-])c1` was tested, and the growth was 91%. In the case of `Cc1ccc2cccc([N+](=O)[O-])c2n1`, the growth is reported as 109% and 114%. For `O=C(O)C1CSCN1` (stereo not given), the growth was 106%. `CCc1ccc(OC(=O)CCl)cc1` gave a growth of 108%. `CCCC(=O)OCC(COC(=O)CCC)OC(=O)CCC` showed a growth of 105%. For `C/C=C/C(=O)OCCCCCCCCCCCC`, the growth was 111%. `O=c1[nH]nnc2cc(Cl)ccc12` was tested, and the growth was 104% and 116%. Compound `C/C(CC(C)C)=N/NC(N)=S` has a growth of 97.4%. In the case of `CC(C)(C)OC(=O)NCCc1ccc(N)cc1`, the growth is reported as 104%. Compound `Nc1ccccc1SC1CC(=O)N(c2ccc(I)cc2)C1=O` (stereo not given) has a growth of 85.2%. In the case of `Cc1cc(=NO)cc(C)n1O`, the growth is reported as 114%. Work on `CCOC(=O)c1ccc(C(=N)N)cc1` yielded a growth of 107%. For `CCCCCCC(C)CC1=C(O)c2ccccc2C(=O)C1=O` (stereo not given), the growth was 41.5%. Compound `O=C(c1ccncc1)c1c(Cc2ccccc2)ccc2ccccc12` has a growth of 18%. Work on `O=C1C=CC(n2cc(F)c(=O)[nH]c2=O)O1` (stereo not given) yielded a growth of 103%. `O=C1Cc2ccccc2C(=O)N1` showed a growth of 76.8%. Compound `CCNC1=CC(=O)c2ncccc2C1=O` has a growth of 63.2%. In the case of `O=C(Nc1ccccc1)OCC(CN1CCCCC1)OC(=O)Nc1ccccc1` (stereo not given), the growth is reported as 68.8% and 98.3%. For `O=C1C2=C(Nc3cc(Cl)ccc3N2)OC1c1c[nH]c2ccc(COc3ccccc3)cc12` (stereo not given), the growth was 65.3%. Compound `CC(=O)C[n+]1ccccc1Sc1ccc(Cl)cc1` has a growth of 101%. `CCOP(C)(=O)/C(Cc1ccc(OC)c(OC)c1)=N\O` (stereo not given) gave a growth of 104%. With `OC(CC(c1ccccc1)c1cccc2ccccc12)(c1ccccc1)c1ccccc1` (stereo not given) the growth was 88.6% and 84.8%. `COC(=O)c1nc(=S)[nH]c(C(=O)OC)c1C(=O)c1ccc(OC)cc1` showed a growth of 99.9%. `CC1(C)CC(=O)NC1=O` gave a growth of 110%. For `CC(C)(C)C1=CC(=O)C(C(C)(C)C)=CC1=O`, the growth was 95.5% and 110%. In the case of `COc1ccc(CCN=Cc2ccc(Cl)cc2)cc1OC`, the growth is reported as 105%. `O=[N+]([O-])c1ccc(NC2CCCCC2)nc1` was tested, and the growth was 116% and 104%.

Same assay, conditions: 100 µM
Compound `CS/C(=C\c1ccc(C(=O)c2ccc(C)cc2)n1C)S(C)=O` (stereo not given) has a growth of 82.9%. In the case of `O=c1ccn2c(n1)OC1CC2OC1COC(c1ccccc1)(c1ccccc1)c1ccccc1` (stereo not given), the growth is reported as 85.4%.

Source: PubChem BioAssay (NCI)
